Molecules are shown by their SMILES. About 79,000 compounds went through this panel and 15% of them were active in at least one assay; those are over-represented in the sample as a whole. Activity calls are given as the source filed them. Cut-off read from the data, not from the text of the source: active = growth inhibition above about 70%; inactive = the rest.

This assay can be described thus: NCI Yeast Anticancer Drug Screen. Data for the sgs1 mgt1 strain (AID 161).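 Note: 0% = growth of cultures given vehicle only.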 The conditions noted are these: S. cerevisiae sgs1 mgt1 strain, at 50.0 µM, stronger effect = higher value. The gist of the method: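 Growth of a repair-deficient yeast mutant was monitored after compound treatment and expressed as inhibition relative to vehicle-treated cultures.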
Take `CCOC(=O)C(C#N)=C1c2ccccc2Oc2ccccc21`: the growth inhibition is -2% (inactive).

As to `COC(=O)C[CH2][Ge]([CH3])([CH3])[S]c1ccccc1`, the growth inhibition was 34.1% (inactive). The figure for `CN(C1c2ccccc2Oc2ccccc21)S(=O)(=O)c1ccc([N+](=O)[O-])cc1` is 6% (inactive); for `Nc1cccc2sccc12` it is -3.85% (inactive); for `Cc1ccc(OC(=O)c2cccs2)cc1` it is -11.9% (inactive). The figure for `N#CN=CN1CCN(c2ccccc2)CC1` is -0.15% (inactive); for `Cc1ccc(NC(=O)CN2CCCCC2)cc1` it is -7% (inactive); for `COc1ccc(-c2cc(-c3ccccc3)c(C#N)c(=O)n2C2OC(CO)C(O)C(O)C2O)cc1` (stereo unspecified) it is 2.45% (inactive). `Cc1cccc(C(O)(c2cccc(C)c2)C2(O)CCCCC2)c1`: the growth inhibition is -0.9% (inactive). Regarding `COC(=O)c1ccccc1-n1c(-c2ccc([N+](=O)[O-])cc2)csc1=NC(=O)c1cccc([N+](=O)[O-])c1`, the growth inhibition was 19.4% (inactive).

Turning to `Cc1ccc(S(=O)(=O)NC(=O)NCc2cccc(Cl)c2)cc1`, the growth inhibition is 19.8% (inactive). With `COC1OC(COS(C)(=O)=O)C2OC(C)(C)OC12` (stereo unspecified) the figure was 3.55% (inactive); with `N#CC(c1ccccc1)N(CCCCCCN(C(=O)c1ccccc1)C(C#N)c1ccccc1)C(=O)c1ccccc1` (stereo unspecified), 20.3% (inactive). The figure for `CC1(C)C(C(=O)/C=C2\Nc3ccccc3C2(C)C)=Nc2ccccc21` is -2.05% (inactive); for `O=S(=O)(c1ccccc1)N1CN(S(=O)(=O)c2ccccc2)CN(S(=O)(=O)c2ccccc2)C1` it is 19.5% (inactive); for `CCCCC1=CC1(C#N)[N+](=O)[O-]` (stereo unspecified) it is 20.5% (inactive).

The record behind these values is PubChem BioAssay (NCI).
